Test results published in PubChem BioAssay (NCI).
This is part of a sample that, as a whole, favours compounds with a hit. Of some 79,000 tested, about 15% had one in any assay. Values without a mark were called inactive. The source made the active and inactive calls. Cut-off read from the data, not from the text of the source: active = growth inhibition above about 70%; inactive = the rest.

Experiments:
[1] = NCI Yeast Anticancer Drug Screen. Data for the rad50 strain (AID 155);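 note: 0% = growth of vehicle-only cultures of the same strain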; conditions: S. cerevisiae rad50 strain growth inhibition, hits give high values
Procedure, shortened: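 Compounds were tested on a yeast strain with an engineered DNA damage repair alteration; the reported value is growth inhibition normalised to vehicle treatment.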

[2] = NCI Yeast Anticancer Drug Screen. Data for the mec2-1 strain (AID 157); conditions: S. cerevisiae mec2-1 strain, hits give high values
Procedure, shortened: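 Using mec2-1 yeast: add compound, measure growth, express inhibition versus vehicle-treated cultures.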

[3] = NCI Yeast Anticancer Drug Screen. Data for the sgs1 mgt1 strain (AID 161);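 note: 0% = growth of cultures given vehicle only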; conditions: S. cerevisiae sgs1 mgt1 strain, hits give high values
Procedure, shortened: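 Yeast cells carrying a defined DNA-repair defect were exposed to test compounds. Growth inhibition was measured relative to vehicle-treated controls.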

[4] = NCI Yeast Anticancer Drug Screen. Data for the cln2 rad14 strain (AID 165);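 note: 0% = growth equal to vehicle treated cultures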; conditions: S. cerevisiae cln2 rad14 strain, hits give high values
Procedure, shortened: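 Yeast strain cln2 rad14, bearing defects in cell cycle control and DNA repair, serves as the test system; values reflect growth inhibition compared with vehicle.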

[5] = NCI Yeast Anticancer Drug Screen. Data for the bub3 strain (AID 167); conditions: S. cerevisiae bub3 mutant strain, hits give high values
Procedure, shortened: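 Growth of a checkpoint-deficient yeast mutant is measured after compound exposure. Values represent inhibition relative to vehicle.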

[6] = NCI Yeast Anticancer Drug Screen. Data for the mlh1 rad18 strain (AID 175); conditions: S. cerevisiae mlh1 rad18 strain growth inhibition, hits give high values
Procedure, shortened: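 Steps: expose repair-defective yeast to compound; measure growth; express inhibition against vehicle-treated controls.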

[7] = at 5.0 µM (retest, dose inferred, filed as 0.5)
[8] = at 50.0 µM (retest, dose inferred, filed as 5.0)

Structure (SMILES): O=C(NC(Cc1ccccc1)C(=O)O)c1ccncc1 (centres undefined)
- growth inhibition [1, 7]: -2%
- growth inhibition [1, 8]: -12%
- growth inhibition ([1]; at 50.0 µM): 61.6%
- growth inhibition [2, 7]: -1%
- growth inhibition [2, 8]: -7%
- growth inhibition ([2]; at 50.0 µM): 28.9%
- growth inhibition [3, 7]: 0%
- growth inhibition [3, 8]: -5%
- growth inhibition ([3]; at 50.0 µM): 63.2%
- growth inhibition [4, 7]: -1%
- growth inhibition [4, 8]: -11%
- growth inhibition ([4]; at 50.0 µM): 57.2%
- growth inhibition [5, 7]: -1%
- growth inhibition [5, 8]: -2%
- growth inhibition ([5]; at 50.0 µM): 44.1%
- growth inhibition [6, 7]: -1%
- growth inhibition [6, 8]: -6%
- growth inhibition ([6]; at 50.0 µM): 46.1%

Structure (SMILES): O=C(N/N=C/c1ccccc1O)c1ccccc1-n1cccc1
- growth inhibition [1, 7]: 52%
- growth inhibition [1, 8]: 64%
- growth inhibition ([1]; at 50.0 µM): 53.6%
- growth inhibition [2, 7]: 30%
- growth inhibition [2, 8]: 53%
- growth inhibition ([2]; at 50.0 µM): 36.6%
- growth inhibition [3, 7]: 43%
- growth inhibition [3, 8]: 81% (active)
- growth inhibition ([3]; at 50.0 µM): 80% (active)
- growth inhibition [4, 7]: 32%
- growth inhibition [4, 8]: 49%
- growth inhibition ([4]; at 50.0 µM): 45%
- growth inhibition [5, 7]: 41%
- growth inhibition [5, 8]: 71% (active)
- growth inhibition ([5]; at 50.0 µM): 62.7%
- growth inhibition [6, 7]: 59%
- growth inhibition [6, 8]: 74% (active)
- growth inhibition ([6]; at 50.0 µM): 63.1%

Structure (SMILES): CCc1nc(N)nc(N)c1-c1ccc(N(C)Cc2ccccc2)c([N+](=O)[O-])c1
- growth inhibition [1, 7]: 10%
- growth inhibition [1, 8]: -13%
- growth inhibition ([1]; at 50.0 µM): 8.55%
- growth inhibition [2, 7]: 7%
- growth inhibition [2, 8]: 0%
- growth inhibition ([2]; at 50.0 µM): 22.1%
- growth inhibition [3, 7]: 37%
- growth inhibition [3, 8]: 37%
- growth inhibition ([3]; at 50.0 µM): 3.1%
- growth inhibition [4, 7]: 31%
- growth inhibition [4, 8]: 40%
- growth inhibition ([4]; at 50.0 µM): 4.05%
- growth inhibition [5, 7]: 52%
- growth inhibition [5, 8]: 34%
- growth inhibition ([5]; at 50.0 µM): 10.1%
- growth inhibition [6, 7]: 8%
- growth inhibition [6, 8]: -6%
- growth inhibition ([6]; at 50.0 µM): 14.5%

Structure (SMILES): O=C(NNc1ccccc1)C(O)C(O)C(O)C(O)C(O)C(O)C(O)CO (centres undefined)
- growth inhibition [1, 7]: 17%
- growth inhibition [1, 8]: 87% (active)
- growth inhibition ([1]; at 50.0 µM): 69.1%
- growth inhibition [2, 7]: 10%
- growth inhibition [2, 8]: 78% (active)
- growth inhibition ([2]; at 50.0 µM): 39.4%
- growth inhibition [3, 7]: 10%
- growth inhibition [3, 8]: 82% (active)
- growth inhibition ([3]; at 50.0 µM): 88.1% (active)
- growth inhibition [4, 7]: 3%
- growth inhibition [4, 8]: 82% (active)
- growth inhibition ([4]; at 50.0 µM): 95.9% (active)
- growth inhibition [5, 7]: 1%
- growth inhibition [5, 8]: 94% (active)
- growth inhibition ([5]; at 50.0 µM): 88.3% (active)
- growth inhibition [6, 7]: 45%
- growth inhibition [6, 8]: 96% (active)
- growth inhibition ([6]; at 50.0 µM): 92.8% (active)

Structure (SMILES): CCC[n+]1ccnc2ccccc21
- growth inhibition [1, 7]: 2%
- growth inhibition [1, 8]: 2%
- growth inhibition ([1]; at 50.0 µM): 15.3%
- growth inhibition [2, 7]: -11%
- growth inhibition [2, 8]: -1%
- growth inhibition ([2]; at 50.0 µM): 8.3%
- growth inhibition [3, 7]: -4%
- growth inhibition [3, 8]: -10%
- growth inhibition ([3]; at 50.0 µM): 27.9%
- growth inhibition [4, 7]: 13%
- growth inhibition [4, 8]: 4%
- growth inhibition ([4]; at 50.0 µM): 11%
- growth inhibition [5, 7]: -2%
- growth inhibition [5, 8]: -5%
- growth inhibition ([5]; at 50.0 µM): 19.6%
- growth inhibition [6, 7]: -4%
- growth inhibition [6, 8]: 14%
- growth inhibition ([6]; at 50.0 µM): 22.9%

Structure (SMILES): O=C1CCC(c2ccccc2)=NN1c1nc2ccccc2s1
- growth inhibition [1, 7]: 5%
- growth inhibition [1, 8]: 90% (active)
- growth inhibition ([1]; at 50.0 µM): 98.3% (active)
- growth inhibition [2, 7]: -3%
- growth inhibition [2, 8]: 79% (active)
- growth inhibition ([2]; at 50.0 µM): 99.2% (active)
- growth inhibition [3, 7]: 0%
- growth inhibition [3, 8]: 85% (active)
- growth inhibition ([3]; at 50.0 µM): 99.2% (active)
- growth inhibition [4, 7]: -3%
- growth inhibition [4, 8]: 83% (active)
- growth inhibition ([4]; at 50.0 µM): 99% (active)
- growth inhibition [5, 7]: -6%
- growth inhibition [5, 8]: 95% (active)
- growth inhibition ([5]; at 50.0 µM): 99.3% (active)
- growth inhibition [6, 7]: 4%
- growth inhibition [6, 8]: 93% (active)
- growth inhibition ([6]; at 50.0 µM): 99.5% (active)

Structure (SMILES): C=Cc1cc(N=Nc2ccc([N+](=O)[O-])cc2)ccc1N(C)C
- growth inhibition [1, 7]: 6%
- growth inhibition [1, 8]: 12%
- growth inhibition ([1]; at 50.0 µM): 48%
- growth inhibition [2, 7]: -1%
- growth inhibition [2, 8]: -2%
- growth inhibition ([2]; at 50.0 µM): 4.2%
- growth inhibition [3, 7]: 3%
- growth inhibition [3, 8]: 25%
- growth inhibition ([3]; at 50.0 µM): 4.6%
- growth inhibition [4, 7]: -2%
- growth inhibition [4, 8]: -15%
- growth inhibition ([4]; at 50.0 µM): -25.9%
- growth inhibition [5, 7]: 2%
- growth inhibition [5, 8]: 6%
- growth inhibition ([5]; at 50.0 µM): 2.55%
- growth inhibition [6, 7]: -9%
- growth inhibition [6, 8]: -12%
- growth inhibition ([6]; at 50.0 µM): 47.7%

Structure (SMILES): CCN(CC)CCOC(=O)c1ccc(N=Nc2ccc(O)c3ccccc23)cc1
- growth inhibition [1, 7]: 0%
- growth inhibition [1, 8]: 99% (active)
- growth inhibition ([1]; at 50.0 µM): 98.8% (active)
- growth inhibition [2, 7]: 4%
- growth inhibition [2, 8]: 100% (active)
- growth inhibition ([2]; at 50.0 µM): 99.1% (active)
- growth inhibition [3, 7]: 6%
- growth inhibition [3, 8]: 99% (active)
- growth inhibition ([3]; at 50.0 µM): 99% (active)
- growth inhibition [4, 7]: 6%
- growth inhibition [4, 8]: 99% (active)
- growth inhibition ([4]; at 50.0 µM): 86.8% (active)
- growth inhibition [5, 7]: -2%
- growth inhibition [5, 8]: 99% (active)
- growth inhibition ([5]; at 50.0 µM): 41.1%
- growth inhibition [6, 7]: -7%
- growth inhibition [6, 8]: 99% (active)
- growth inhibition ([6]; at 50.0 µM): 99% (active)
